# High-throughput results as filed in PubChem.
# Marburg entry inh = inhibitors of Marburg virus binding or cell entry; Marburg virus pseudotyped entry inhibition, cell reporter; Potency, µM (top dose mostly 37.8 µM), for inactives: top-dose activity change, negative = inhibition, most hits filed as inhibitors; 300,000 tested, 1.8% active; AID 540276; calls by dose curve; tested in HEK293 cells; note: potency is the fitted concentration of half-maximal effect
# VACV Venus inh = vaccinia inhibition (Venus reporter). AID 720580. 330,000 tested, 0.46% active. Vaccinia virus Venus reporter expression, fluorescence. Potency, µM (doses to about 36.5 µM), without a hit: at the highest dose activity change, negative = inhibition, most hits filed as inhibitors; calls by dose curve; tested in A549 cells; note: potency is the fitted concentration of half-maximal effect; nearly all actives have a fitted effect of over 30% in size
# Lassa entry inh = blocks Lassa virus binding to or entry into cells; Lassa virus pseudotype entry inhibition, cell reporter; Potency, µM (top dose mostly 37.9 µM), for inactives: at the highest dose activity change, negative = inhibition, most hits filed as inhibitors; 300,000 tested, 1.2% active; AID 540256; calls by dose curve; tested in HEK293 cells; note: potency is the fitted concentration of half-maximal effect; nearly all actives have a fitted effect of over 50% in size
# FMDV inh = foot and mouth disease virus antiviral activity | FMDV antiviral cell-based qHTS | Potency, µM (doses to about 57.9 µM), for inactives: top-dose activity change, negative = inhibition, most hits filed as inhibitors | 410,000 tested, 1.2% active; calls by dose curve; tested in HEK293T cells; note: read-out not given here; potency is the fitted concentration of half-maximal effect; nearly all actives have a fitted effect of over 45% in size
# Vaccinia mCherry = vaccinia inhibition (mCherry reporter); Potency, µM (highest dose often 36.5 µM), without a hit: at the highest dose activity change, negative = inhibition, usual class: inhibitors; 310,000 tested, 0.63% active; AID 720579; Vaccinia virus mCherry reporter infection, fluorescence; calls by dose curve; tested in A549 cells; note: potency is the fitted concentration of half-maximal effect; nearly all actives have a fitted effect of over 35% in size
# HCMV inh = inhibitors of human cytomegalovirus; HFF cells, HCMV-luciferase reporter, 72 h; active compounds read low; activity change, negative = inhibition, % at 57.5 µM; 410,000 tested, 4.5% active; AID 1259415; in the data active = activity change below about -60%; inconclusive = no clear call, values can overlap the other calls; inactive = above about -39%
#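 After 16 h attachment at 37C, HFF cells received test compound and HCMV-luciferase (1 PFU/cell); reporter luminescence read 72 h later, data normalized against buffer-only and known inhibitor Salinomycin.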
# The depositor's hits bear a star; i = inactive; ? = inconclusive; . = no result shown; [ ] = another dose, or the depositor's remark. In the library only some 6.5% were active in any assay of this set; here they are far more common. % is set by controls: 0 for no effect and ±100 for the full control effect.
SMILES,Marburg entry inh,VACV Venus inh,Lassa entry inh,FMDV inh,Vaccinia mCherry,HCMV inh
COc1ccc(C)cc1-n1c(C)cc(C=O)c1C,-10%[46.1 µM],-5%,-16%,-4%,-8%,?
CC[C@@]1(C(=O)OC)N[C@H](CN(C)C(=O)Nc2ccc(F)cc2)[C@@H]2C(=O)N(C)C(=O)[C@@H]21,.,0%,.,-1%,i,4
COc1cccc(C2=C(C(C)=O)Sc3nnc(C4CCCCC4)n3N2C(C)=O)c1,.,?,?,0%,?,-73*
COc1ccc2ncc(S(=O)(=O)c3ccccc3)c(N3CCC4(CC3)OCCO4)c2c1,?,-19%,-26%,?,?,-35
Cc1ccc(NC(=O)N2CCN(c3cc(-c4noc(C)n4)ccc3C)CC2)c(F)c1,.,?,?,?,-26%,-26
Cc1ccc(N2C(=O)c3ccccc3NC2(C(=O)O)c2ccccc2)cc1Cl (stereo not given),.,.,.,42%,.,-98*
CC1CCN(CCCCOc2ccccc2-c2ccccc2)CC1,2.3µM*,?,2.1µM*,0%,?,?
CCCN1CNc2c(c(=O)[nH]c(=S)n2CCc2ccc(OCC)c(OCC)c2)C1,.,-20%,.,.,i,.
O=C(NCc1ccccc1Cl)c1nnc(Cc2ccc(Cl)cc2)o1,-17%[46.1 µM],-10%,22%[46.1 µM],-9%,-11%,1
CC(=O)Nc1ccc(/C=C2\C=Cc3ccccc32)cc1,.,-22%,.,.,-14%,.
O=c1[nH]c2ccccc2n1C1CCN(C(c2cc3ccccc3o2)c2nnnn2-c2ccc3c(c2)OCCO3)CC1 (stereo not given),.,?,.,35µM*,?,-99*
C=CCN1C[C@H](C)N(C(c2ccc(C(=O)N(CC)CC)cc2)c2cccc(OC)c2)CC1C (stereo not given in full),.,.,.,.,.,-65*
CS(=O)(=O)c1nc2ccccc2n1Cc1ccccc1,-7%,.,-10%,4%,.,-67*
COc1ccc(Cl)cc1Nc1cc(C)nc2ccccc12,.,.,.,?,.,-87*
O=S1(=O)N=C(Nc2nc3c(s2)CCCC3)c2ccccc21,?,-23%,7.1µM*,-42%,-18%,55
C#CC[N+](C)(C)CC#Cc1ccc(C)cc1,.,.,.,-20%,.,-90*
O=C(COC(=O)/C=C/c1ccc2c(c1)OCO2)Nc1ccccc1,30%[46.1 µM],-7%,-9%,45%,-20%,-6
CCc1ccc(NC(=O)c2cc3nc(-c4ccc(C)cc4)cc(C(F)(F)F)n3n2)cc1,-20%[46.1 µM],-16%,1%[46.1 µM],-15%,-6%,14
CC1(C)CC(CC(=O)NNc2nc(-c3ccccc3)cs2)C(=O)O1 (stereo not given),1.3µM*,-10%,12%,-6%,-9%,-19
COc1ccccc1OCCCCCCN1CCOCC1,.,.,.,-2%,.,-84*
CCC1CCCCN1S(=O)(=O)c1ccc(NC(=O)c2ccncc2)cc1 (stereo not given),?,?,?,?,-15%,?
O=C1Cc2cc(S(=O)(=O)N3CCN(c4ccccc4)CC3)ccc2N1,-7%[46.1 µM],-7%,-11%[46.1 µM],-15%,-4%,36
O=C(/C=C/c1ccc(Cl)cc1Cl)Nc1cccc(S(=O)(=O)NC2=NCCC2)c1,13µM*,.,15µM*,-36%,.,58
CC(C)CN1CCNC(=O)C1CC(=O)NCCc1ccc(C(F)(F)F)cc1 (stereo not given),-10%[46.1 µM],-4%,-9%[46.1 µM],8%,-33%,-101*
Cc1[nH]c2ccc(C(=O)N3CCN(c4cccc(Cl)c4)CC3)cc2c1C,.,.,.,0%,.,11
SMILES,Marburg entry inh,VACV Venus inh,Lassa entry inh,FMDV inh,Vaccinia mCherry,HCMV inh
Cc1ccc(-n2cc(CN3CCC(CO)(Cc4cccc(C(F)(F)F)c4)CC3)cn2)cc1,?,11µM*,?,?,?,-99*
CCOC(=O)C1(Cc2cccc(OC)c2)CCN(Cc2ccc(C)s2)CC1,5µM*,-29%,4.5µM*,?,-18%,-3
Cc1cc(Sc2nc(NC(C)C)nc(NC(C)C)n2)nc(Cl)n1,3%[46.1 µM],?,-3%,2%,7.9µM*,-15
CCOC(=O)N1CCC(NC(=O)C2CCN(c3nc(-c4ccc(OC)cc4)no3)CC2)CC1,-22%,.,-7%,?,.,-65*
Cc1occc1-c1nnc(SCC(=O)Nc2ccccc2)n1Cc1ccccc1,?,-13%,-13%,.,-15%,-62*
CN(C)Cc1csc(NC(=O)Nc2ccccc2C(C)(C)C)n1,.,-9%,.,-14%,-12%,-76*
